Measured values as given in the supplement of paper PMC13392028.
Whole data set: some 4,100 sequences, median “RBNS R-value (6-mer enrichment in protein-bound RNA vs input library)” near 0.99, cut for the highest 2% near 1.4. Many of the other results were omitted from the sample, so the highest values are more common in it than they were.

Tested on: PfIESI-1 RRM domain (Plasmodium falciparum ortholog aa 875-1232, GST fusion)
Experiment: RBNS R-value (6-mer enrichment in protein-bound RNA vs input library) (ratio); higher = stronger binding preference; the methods of the paper give 50 / 100 / 500 nM protein instead
Protocol: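 RNA Bind-n-Seq: recombinant GST-tagged IESI-1 RRM domain was incubated at room temperature with a random 40-nt in vitro transcribed RNA library at 250, 500 or 1000 nM protein. Bound RNA was pulled down on glutathione beads and sequenced. R-value is the enrichment of each 6-mer in the bound RNA relative to the input library. Each 6-mer sits inside the random 40-mer context, not as an isolated oligo. Values are replicate 1 only.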

Row | Sequence | RBNS R-value (protein concentration: 250 nM) | RBNS R-value (protein concentration: 500 nM) | RBNS R-value (protein concentration: 1000 nM)
1 | CCUGCG | 1.1 | 1.05 | 1.1
2 | AUGUGA | 1.15 | 1.26 | 1.14
3 | AACACA | 0.942 | 1.02 | 0.978
4 | GCCCGU | 1.17 | 1.07 | 1.13
5 | GCUUGC | 1.01 | 0.943 | 0.985
6 | UCCGAA | 1.1 | 1.1 | 1.13
7 | GAAUGC | 1.08 | 1.07 | 1.08
8 | AGUCCC | 1.01 | 0.956 | 1.01
9 | CUGAUU | 2.52 | 2.66 | 1.97
10 | ACCUAU | 0.891 | 0.846 | 0.828
11 | UAUUGG | 0.864 | 0.848 | 0.873
12 | UUGAGU | 1 | 1.04 | 1.02
13 | AGUGAU | 1.55 | 1.73 | 1.44
14 | GAUGGC | 1.85 | 1.82 | 1.48
15 | CGAUGG | 1.24 | 1.23 | 1.17
16 | UGUGAC | 0.993 | 0.99 | 0.972
17 | ACUGAC | 1.04 | 1.03 | 1.04
18 | CGUAAA | 0.871 | 0.956 | 0.929
19 | AACCCG | 1.38 | 1.25 | 1.29
20 | CACCCG | 1.67 | 1.33 | 1.41
21 | CAGAAC | 1.11 | 1.13 | 1.13
22 | CCUUGC | 1.16 | 1.03 | 1.09
23 | UCGAUA | 0.937 | 0.932 | 0.928
24 | ACCCGU | 1.24 | 1.12 | 1.19

Row | Sequence | RBNS R-value (protein concentration: 250 nM) | RBNS R-value (protein concentration: 500 nM) | RBNS R-value (protein concentration: 1000 nM)
25 | CCCAGA | 1.39 | 1.32 | 1.3
26 | UAACGC | 0.896 | 0.876 | 0.884
27 | GUAUCA | 0.785 | 0.812 | 0.852
28 | AAUUCA | 0.972 | 1.06 | 0.981
29 | GAUGAG | 1.61 | 1.68 | 1.43
30 | GAUUUU | 1.78 | 1.92 | 1.53
31 | AGUAGG | 0.965 | 0.969 | 1.02
32 | GCUGAC | 1.07 | 1.02 | 1.07
33 | GUGAUC | 1.06 | 1.1 | 1.06
34 | UAGCUA | 0.902 | 0.926 | 0.903
35 | GAUUCC | 1.51 | 1.47 | 1.38
36 | GCGAUC | 0.968 | 0.948 | 1.02
37 | CUUAAG | 0.818 | 0.849 | 0.846
38 | AUUCGU | 0.903 | 0.913 | 0.916
39 | GCACGG | 1.02 | 0.986 | 1.05
40 | UUGAUA | 1.72 | 1.92 | 1.6
41 | UCUGAU | 1.88 | 1.98 | 1.58
42 | CUGCGG | 1.03 | 0.975 | 1.05
43 | CGUGAC | 1 | 0.946 | 1
44 | CCUGAU | 1.99 | 2.08 | 1.66
45 | UGAGUG | 1.07 | 1.11 | 1.06
46 | GCCAUA | 0.918 | 0.859 | 0.881
47 | CAUUCG | 1.02 | 0.992 | 1.04
48 | UAUGUA | 0.792 | 0.805 | 0.771

Row | Sequence | RBNS R-value (protein concentration: 250 nM) | RBNS R-value (protein concentration: 500 nM) | RBNS R-value (protein concentration: 1000 nM)
49 | UGCCCG | 1.32 | 1.16 | 1.2
50 | CAAUGG | 1.03 | 1.03 | 1.06
51 | CUCCUU | 0.894 | 0.809 | 0.869
52 | UAAUCC | 0.907 | 0.864 | 0.872
53 | ACACCG | 1.17 | 1.12 | 1.15
54 | AAUGCU | 0.913 | 0.938 | 0.914
55 | CUUUUU | 0.934 | 0.932 | 0.919
56 | UGGCUU | 1.01 | 0.984 | 0.967
57 | UAUGCA | 0.846 | 0.862 | 0.85
58 | UUUUUG | 1.18 | 1.26 | 1.16
59 | UUAUCG | 0.802 | 0.76 | 0.799
60 | AGAUGC | 1.18 | 1.17 | 1.14
61 | GAAUGA | 1.47 | 1.55 | 1.36
62 | GGCCCG | 1.26 | 1.11 | 1.23
63 | AAUUUU | 0.989 | 1.08 | 1.03
64 | AGAAAA | 1.27 | 1.48 | 1.35
65 | AGAUGU | 1.06 | 1.13 | 1.05
66 | UCUGCG | 0.996 | 0.968 | 1
67 | GAUAGA | 1.21 | 1.3 | 1.18
68 | UGAUUG | 2.38 | 2.42 | 1.85
69 | AAUGUU | 0.827 | 0.922 | 0.9
70 | GAGAAC | 1.24 | 1.31 | 1.27
71 | GGGAAC | 1.14 | 1.14 | 1.17
72 | CUGAAU | 1.01 | 1.05 | 1.01

Row | Sequence | RBNS R-value (protein concentration: 250 nM) | RBNS R-value (protein concentration: 500 nM) | RBNS R-value (protein concentration: 1000 nM)
73 | AAAUGA | 1.42 | 1.6 | 1.38
74 | UGUCAC | 0.945 | 0.963 | 0.96
75 | GGCACU | 1.11 | 1.03 | 1.07
76 | UCUCGA | 1.01 | 1 | 1.04
77 | CCCCGA | 1.37 | 1.23 | 1.31
78 | GGAUGA | 1.23 | 1.25 | 1.17
79 | AGAUUA | 0.942 | 1.04 | 0.964
80 | ACGGGA | 1.1 | 1.06 | 1.1
81 | GUGAAA | 1.01 | 1.12 | 1.09
82 | ACCUGC | 1.09 | 1.03 | 1.07
83 | ACCCGG | 1.44 | 1.25 | 1.32
84 | UCCCGA | 1.2 | 1.12 | 1.14
85 | AUCUGA | 1.24 | 1.3 | 1.19
86 | CCGAGA | 1.59 | 1.4 | 1.41
87 | CCUCCC | 1.06 | 0.981 | 1.04
88 | GCAGGU | 1.01 | 0.998 | 1.07
89 | CAACUU | 0.893 | 0.889 | 0.886
90 | GCGAAU | 1.01 | 1.07 | 1.04
91 | GAGUGC | 1.09 | 1.01 | 1.04
92 | UAUGAA | 0.854 | 0.932 | 0.895
93 | CUGAUA | 1.57 | 1.71 | 1.43
